D3 antag: antagonists of human D3 dopamine receptor. D3R cells, DiscoveRx beta-arrestin luminescence, antagonist mode; stronger effect = lower value. max response, negative = inhibition, %. 360,000 compounds, 2.5% hits. AID 652054; in the data active = max response below about -50%; inconclusive = no clear call, values can overlap the other calls; also: % is scaled to controls: 0 for no effect and ±100 for the full control effect
Target sequence (P35462 whole entry, looked up): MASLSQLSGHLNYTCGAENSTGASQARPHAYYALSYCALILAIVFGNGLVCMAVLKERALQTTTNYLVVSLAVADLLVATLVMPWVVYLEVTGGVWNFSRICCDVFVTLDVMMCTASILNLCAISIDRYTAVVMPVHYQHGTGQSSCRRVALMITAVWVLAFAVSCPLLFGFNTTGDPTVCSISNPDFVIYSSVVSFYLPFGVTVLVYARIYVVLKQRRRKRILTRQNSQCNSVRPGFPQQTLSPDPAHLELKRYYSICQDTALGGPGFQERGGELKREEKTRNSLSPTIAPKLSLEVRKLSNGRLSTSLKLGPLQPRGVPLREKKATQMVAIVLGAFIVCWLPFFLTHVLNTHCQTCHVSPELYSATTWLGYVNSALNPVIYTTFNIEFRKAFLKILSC
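Cells expressing the human receptor were seeded at 1500 cells/well, incubated overnight at 37 degrees C in 5% CO2, then exposed to library compounds with dopamine controls for 90 minutes at 37 degrees C before luminescent detection.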
ClpP mod: qHTS Assay for Activators of ClpP. purified B. subtilis ClpP, FRET peptide cleavage, 20 min. ATP-dependent Clp protease proteolytic subunit (Bacillus subtilis (strain 168)), P80244. Potency, µM (top dose mostly 57.5 µM), for the others: at the highest dose activity change, negative = active. 340,000 compounds, 1.9% hits; active = well fitted falling curve with a large enough effect; inconclusive = small, poorly fitted or top-dose-only effect; inactive = no such curve, though single readings can be large or run the other way; also: potency is read from the fitted curve at half-maximal effect; the source files actives as falling curves though it sought activators and does not explain the sign; nearly all actives have a fitted effect of over 65% in size
Target sequence (P80244 whole entry, looked up): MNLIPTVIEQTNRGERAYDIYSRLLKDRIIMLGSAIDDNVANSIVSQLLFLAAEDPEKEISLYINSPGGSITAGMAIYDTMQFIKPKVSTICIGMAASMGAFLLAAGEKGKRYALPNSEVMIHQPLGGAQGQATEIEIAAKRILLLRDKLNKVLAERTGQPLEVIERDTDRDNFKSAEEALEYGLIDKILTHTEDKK
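ClpP 10 microg/mL final, pH 8 Tris/KCl buffer with BSA, glycerol, Tween-20; compound pinned in; FRET-FV substrate; RT 20 min; Ex320/Em430; ΔFRET vs ADEP 5.8 microM, DMSO, no enzyme.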
DRD3 agonist: D3 dopamine receptor (human) agonism | AID 652048 | P35462 | max activation, % | 410,000 compounds, 0.58% hits | D3R DiscoveRx beta-arrestin cells, luminescence, 90 min; in the data active = max activation above about 30%; also: 0% is about no effect
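Cells at 1500/well, incubated overnight, then treated with pinned compounds (dopamine as control) for 90 min at 37 degrees C. DiscoveRx reagent added for 30 - 60 minutes at room temperature; luminescence read.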
TDP1 cell noCPT: qHTS for Inhibitors of human tyrosyl-DNA phosphodiesterase 1 (TDP1): qHTS in cells in absence of CPT | DT40 Tdp1-/- hTDP1 cells, no CPT, ATP luminescence, 48 h | 420,000 compounds, 15% hits | AID 686978, 2013 | Potency, µM (top dose mostly 46.2 µM), for inactives: at the top dose activity change, negative = growth inhibition, most hits filed as inhibitors; also: potency is read from the fitted curve at half-maximal effect; % is scaled to controls: 0 for no effect and ±100 for the full control effect; nearly all actives have a fitted effect of over 55% in size
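Readout: luminescence from CellTiter-Glo after 30 min in the dark at RT. Cells: DT40 Tdp1-/- with stable hTDP1, 400/well. Exposure: compounds alone, ≥48 hr, 37 °C.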
IL1B secr inh: inhibitors of inflammasome signaling (IL-1 beta secretion); 360,000 compounds, 4.7% hits; THP-1 LPS/ATP IL-1B secretion, AlphaLISA, 16 h; stronger effect = lower value; activity change, % at 57.5 µM; AID 743279; in the data active = activity change below about -50%; inconclusive = mostly about -30% to -49%; also: % is scaled to controls: 0 for no effect and ±100 for the full control effect
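THP-1 cells pretreated 1 hr with compounds (up to 57.5 uM final), then stimulated with LPS (250 ng/mL final) plus ATP (1.25 mM final); secreted IL-1B measured by AlphaLISA after 16 hr, decreased signal indicating inhibition.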
TDP1 cell CPT: DT40-hTDP1 cell growth loss with CPT | chicken DT40 Tdp1-/-;hTDP1 cells + 20 nM CPT, ATP luminescence, 48 h | Potency, µM (series often up to 46.2 µM), for inactives: at the top dose activity change, negative = growth inhibition, actives largely listed as inhibitors | 420,000 compounds, 12% hits; also: potency is read from the fitted curve at half-maximal effect; % is scaled to controls: 0 for no effect and ±100 for the full control effect; nearly all actives have a fitted effect of over 55% in size
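Chicken DT40 Tdp1-/- cells complemented with human TDP1, 400 cells/well, exposed to compounds plus 20 nM camptothecin for at least 48 h at 37 C; viability read as ATP content by CellTiter-Glo luminescence.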
The depositor's hits bear a star. Rows were chosen to be rich in hits. Some 21% of all compounds tested hit in one or more screens of this group. Unless noted, calls follow the shape of the dose curve; as a rule, active = well fitted inhibition curve with a large enough effect; inconclusive = small, poorly fitted or top-dose-only effect; inactive = flat fitted curve, though single readings scatter.

Results for O=C(NCCCc1nc2ccccc2n1Cc1ccc(F)cc1)C1CCCCC1 ?
ClpP mod: -1%; DRD3 agonist: -8; TDP1 cell noCPT: 26µM*; TDP1 cell CPT: inconclusive

How did C[C@@H]1CN([C@H](C)CO)C(=O)CCCn2nncc2CO[C@@H]1CN(C)S(=O)(=O)c1cccs1 do in these assays?
D3 antag: -13; ClpP mod: 1%; DRD3 agonist: -4; TDP1 cell noCPT: -8%; IL1B secr inh: -4; TDP1 cell CPT: -6%

Results for CCn1c(SCC(=O)Nc2nc3ccccc3s2)nc2c(c1=O)SC(C)C2 (stereo not drawn) ?
D3 antag: 3; ClpP mod: -1%; DRD3 agonist: 14; TDP1 cell noCPT: 23µM*; IL1B secr inh: inconclusive; TDP1 cell CPT: 0.73µM*

What do the screens show for `O=C(N/N=C/c1ccccn1)c1cc(-c2ccc(Cl)s2)[nH]n1`?
D3 antag: 10; DRD3 agonist: 2; TDP1 cell noCPT: 16µM*; IL1B secr inh: -3; TDP1 cell CPT: 23µM*

Results for O=C(NC1CCCC1)C1CCCN1C(=O)Oc1ccccc1 (stereo not drawn) ?
D3 antag: 15; ClpP mod: 4%; DRD3 agonist: 1; TDP1 cell noCPT: 19%; IL1B secr inh: -3; TDP1 cell CPT: 6%

Results for O=C([C@H]1O[C@@H](n2ccc(=O)[nH]c2=O)[C@H](O)[C@@H]1O)N(CCC1=CCCCC1)CC1CC1 ?
D3 antag: 0; ClpP mod: -5%; DRD3 agonist: -15; TDP1 cell noCPT: -41%; IL1B secr inh: 9; TDP1 cell CPT: inconclusive

Results for COc1ccc2c(c1)cc1c(=O)n(CC(=O)NCCc3ccccc3)nc(C)n12 ?
ClpP mod: -19%; DRD3 agonist: 4; TDP1 cell noCPT: -12%; TDP1 cell CPT: 0%

How did COc1ccc(C(c2nnnn2C2CCCC2)N2CCN(C(=O)c3ccco3)CC2)cc1OC (stereo not drawn) do in these assays?
D3 antag: 20; DRD3 agonist: 4; TDP1 cell noCPT: 0%; IL1B secr inh: 43; TDP1 cell CPT: 2%

Results for CC1(C(=O)NS(=O)(=O)C2CC2)CCCN(C(=O)C2(c3ccc(Cl)cc3)CCCC2)C1 (stereo not drawn) ?
D3 antag: 2; ClpP mod: 2%; DRD3 agonist: 4; TDP1 cell noCPT: 12µM*; IL1B secr inh: 33; TDP1 cell CPT: inconclusive

What do the screens show for `CC(=O)c1c(N2CCN(Cc3ccccc3)CC2)[nH]c(-c2ccccc2)nc1=S`?
D3 antag: -18; ClpP mod: 1%; DRD3 agonist: -2; TDP1 cell noCPT: inconclusive; IL1B secr inh: 4; TDP1 cell CPT: inconclusive

How did Cc1ccc(C(=O)NCC(=O)NCc2ccc(Cl)cc2)s1 do in these assays?
D3 antag: -7; DRD3 agonist: -6; TDP1 cell noCPT: -16%; IL1B secr inh: 26; TDP1 cell CPT: -3%

What do the screens show for `COc1ccccc1NS(=O)(=O)c1cccc(C(=O)NCC(c2ccco2)N2CCCC2)c1` (stereo not drawn)?
D3 antag: inconclusive; ClpP mod: -2%; DRD3 agonist: -7; TDP1 cell noCPT: inconclusive; IL1B secr inh: -8; TDP1 cell CPT: inconclusive

Results for Cc1ccccc1NC(=O)c1c(NC(=O)c2ccccc2)sc2c1CCC2 ?
ClpP mod: -1%; DRD3 agonist: -7; TDP1 cell noCPT: -11%; TDP1 cell CPT: -1%

What do the screens show for `O=C(c1ccccc1C(=O)N1CCN(c2ccc(F)cc2)CC1)N1CCN(c2ccc(F)cc2)CC1`?
D3 antag: 9; ClpP mod: -3%; DRD3 agonist: -7; TDP1 cell noCPT: 9.2µM*; IL1B secr inh: -4; TDP1 cell CPT: inconclusive

How did O=C(CN1C(=O)NC2(CCCC2)C1=O)Nc1ccc(F)c([N+](=O)[O-])c1 do in these assays?
D3 antag: -6; DRD3 agonist: -8; TDP1 cell noCPT: inconclusive; IL1B secr inh: -66*; TDP1 cell CPT: -12%

How did CCN(CCn1cccn1)Cc1nc(Cc2cccc(F)c2)no1 do in these assays?
D3 antag: 5; DRD3 agonist: -10; TDP1 cell noCPT: -16%; IL1B secr inh: -3; TDP1 cell CPT: 16%

Results for Cc1cc(C)c2c(n1)nn1c(NCCCN3CCOCC3)cc(C)nc21 ?
D3 antag: 11; ClpP mod: inconclusive; DRD3 agonist: -3; TDP1 cell noCPT: -2%; IL1B secr inh: -10; TDP1 cell CPT: -27%

Results for CCc1ccc(OCC(=O)N(Cc2ccc(C)cc2)Cc2ccco2)cc1 ?
ClpP mod: 1%; DRD3 agonist: 2; TDP1 cell noCPT: 21µM*; TDP1 cell CPT: inconclusive

Results for CCN(CC)CC(O)Cn1c2ccccc2c2ccccc21 (stereo not drawn) ?
D3 antag: -8; ClpP mod: -27%; DRD3 agonist: 1; TDP1 cell noCPT: inconclusive; IL1B secr inh: inconclusive; TDP1 cell CPT: -4%

Results for CN1CCN(Cc2ccc(Sc3ccc(Cl)cc3)c([N+](=O)[O-])c2)CC1 ?
D3 antag: -55*; ClpP mod: -23%; DRD3 agonist: -44; TDP1 cell noCPT: 15µM*; IL1B secr inh: -92*; TDP1 cell CPT: inconclusive

How did COc1cc2nc(Cl)nc(N3CCOCC3)c2cc1OC do in these assays?
D3 antag: -6; DRD3 agonist: 5; TDP1 cell noCPT: inconclusive; IL1B secr inh: -3; TDP1 cell CPT: inconclusive

Results for C[C@H](c1ccccc1)N1C[C@H](COCc2ccccc2)Oc2cc(N3CCC[C@H]3CO)ccc2S1(=O)=O ?
D3 antag: 13; ClpP mod: -29%; DRD3 agonist: 10; TDP1 cell noCPT: inconclusive; IL1B secr inh: 20; TDP1 cell CPT: inconclusive

What do the screens show for `CC(=O)N1c2ccc(S(=O)(=O)N3CCC(C(=O)N4CCN(c5cc(Cl)ccc5C)CC4)CC3)cc2CC1C` (stereo not drawn)?
D3 antag: 39; ClpP mod: -2%; DRD3 agonist: 15; TDP1 cell noCPT: 9.2µM*; IL1B secr inh: -16; TDP1 cell CPT: 10µM*

How did Cn1c(/C(C#N)=C/c2ccc(O)cc2)nc2ccccc21 do in these assays?
D3 antag: 1; ClpP mod: -1%; DRD3 agonist: 3; TDP1 cell noCPT: -16%; IL1B secr inh: -20; TDP1 cell CPT: inconclusive

How did CCOc1ccc(C(=O)Nc2ccc3c(c2)N(C(C)=O)CCC3)cc1OCC do in these assays?
ClpP mod: 1%; DRD3 agonist: 3; TDP1 cell noCPT: 21µM*; TDP1 cell CPT: inconclusive

Screening results: PubChem, National Center for Advancing Translational Sciences (NCATS)
